Screening data deposited in PubChem by several laboratories.
This is a sample that favours compounds with a hit; in the whole collection about 1.7% have one here.
PTK2B oligo ant: blocks oligomerization of human Pyk2 in cells; Q14289; Q293 cells, Pyk2 FERM NanoBiT luminescence; stronger effect = lower value; z-score (the deposit names both 25 µM and 10 µM); actives 0.83% (n = 99,000);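 active = Z-score of -3 or lower, scaled per plate to the spread of control and sample wells; inactive = z-score above -3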;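 also: negative z-score means lost luminescence so less FERM oligomerization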
LYP act: activators of human LYP (PTPN22) phosphatase; recombinant LYP, DiFMUP fluorescence; 0 = plate median, 100 = signal doubled; activation, % at 2 µM; actives 0.11% (n = 96,000);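 active = activation at 2 µM above a set limit, the mean plus 5 SD, cut at about 37% in these data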
PTPN22 inh 2: inhibitors of human LYP (PTPN22) phosphatase; recombinant LYP catalytic domain, DiFMUP fluorescence; inhibition, % at 2 µM; actives 0.21% (n = 96,000);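 active = inhibition at 2 µM at or above a set limit, the screen mean plus 3 SD, cut at about 24% in these data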;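 also: 0% = DMSO with enzyme and 100% = enzyme fully blocked by orthovanadate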
Plk1 PBD FP: blocks phosphopeptide binding to human Plk1 polo box domain | Plk1 PBD phosphopeptide binding, fluorescence polarization | inhibition, %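 (tested at about 20 µM)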 | actives 0.13% (n = 97,000) | AID 693; in the data active = inhibition above about 34%, passing the limit was not always enough
Target sequence (P53350 whole entry, looked up, the tested form may be a part): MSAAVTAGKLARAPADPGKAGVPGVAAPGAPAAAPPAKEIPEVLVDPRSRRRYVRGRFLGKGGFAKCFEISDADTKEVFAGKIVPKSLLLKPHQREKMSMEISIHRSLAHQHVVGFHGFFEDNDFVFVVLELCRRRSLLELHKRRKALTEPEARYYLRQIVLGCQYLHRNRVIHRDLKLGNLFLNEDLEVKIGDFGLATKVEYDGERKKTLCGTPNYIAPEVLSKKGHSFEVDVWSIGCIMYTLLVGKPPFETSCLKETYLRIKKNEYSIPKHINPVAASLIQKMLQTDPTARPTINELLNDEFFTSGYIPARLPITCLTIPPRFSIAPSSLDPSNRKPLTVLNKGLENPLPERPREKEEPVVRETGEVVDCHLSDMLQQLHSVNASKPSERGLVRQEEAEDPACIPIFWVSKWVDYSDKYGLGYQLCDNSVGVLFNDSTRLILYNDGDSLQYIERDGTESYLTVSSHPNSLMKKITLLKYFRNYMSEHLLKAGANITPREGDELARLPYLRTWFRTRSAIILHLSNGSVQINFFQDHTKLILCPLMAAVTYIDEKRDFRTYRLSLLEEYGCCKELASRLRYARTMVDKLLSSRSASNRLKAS
PLK1 kinase inh: inhibitors of human PLK1 kinase | recombinant PLK1 kinase, TR-FRET peptide phosphorylation | inhibition, % at 10 µM | actives 0.53% (n = 97,000) | AID 619;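 active = inhibition of 50% or more in the single-concentration screen; inactive = inhibition below 50%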;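 also: 0% = DMSO max control and 100% = H-89 dihydrochloride min control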
Numbers without * were called inactive; nt = no result given.

SMILES	PTK2B oligo ant	LYP act	PTPN22 inh 2	Plk1 PBD FP	PLK1 kinase inh
Cc1cc(Oc2ccc(-c3ccccc3)cc2)n2ncnc2n1	-0.85	nt	nt	nt	nt
COc1c(Cl)cc(C(=O)Nc2ccccc2C(=O)O)cc1Cl	-3.08*	3.9	-1.3	-13.4	-1.4
CCC(C)NC(=O)CSc1nc2n[nH]c(C)c2c(=N)n1-c1ccc(OC)cc1 (stereo not given)	-1.12	-1.0	-1.8	5.0	-14.4
CCCCNS(=O)(=O)c1ccc2nc(SCC(=O)c3ccccc3OC)[nH]c2c1	-1.82	-4.4	5.5	33.3	-5.3
CC(=O)c1sc(NC(=O)CN2C(=O)CCC2=O)nc1C	0.74	-1.0	0.6	24.7	-18.7
O=C1C(C=NCCCN2CCCC2=O)=C(O)c2ccccc21	-0.43	-8.5	6.6	10.9	-1.3
CC(C)(C)NC1=CC(=O)OC12CCCCC2	0.46	6.9	-9.4	-15.0	-7.7
Cc1cc(C)nc(SCCC(=O)N(C)C)n1	0.27	-4.9	4.6	7.9	-12.0
CCOC(=O)CC1C(=O)NCCN1C(=O)NC1CCCCC1 (stereo not given)	1.05	-7.3	10.4	-1.7	-1.2
O=C1NC(=S)SC1=C1CCCCCC1	-0.03	-7.8	7.6	-10.6	-6.2
Cc1ccc(-n2c3c(c(=O)[nH]c2=S)C(C(F)(F)F)(C(F)(F)F)NC(=O)N3)cc1	-0.84	17.1	-14.4	-15.4	-2.0
Cc1cc(C)c2c(=O)[nH]c(SCC(=O)N3CCCCC3)nc2n1	-0.04	-6.9	5.5	9.8	6.7
COc1ccccc1CN(Cc1nc2ccccc2c(=O)[nH]1)S(=O)(=O)c1ccc2ccccc2c1	-3.02*	-2.3	2.7	1.7	-11.5
COc1cccc(CNC(=O)Cn2nc(-c3ccc(Cl)cc3)ccc2=O)c1	1.83	1.0	4.2	-10.5	-0.7
C1CNCCOCCNCCN1	0.16	-6.6	9.2	-44.2	-3.8
COc1cc(-c2c(C#N)c(N)nc3c2c(C)nn3-c2ccc(C)c(C)c2)cc(OC)c1OC	-3.35*	nt	nt	nt	nt
COc1cccc(-c2nnc(NC(=O)c3ccc(S(=O)(=O)N4CC(C)OC(C)C4)cc3)o2)c1 (stereo not given)	-4.13*	-10.6	10.3	13.3	2.5
Cc1cccc(-c2nc(CS(=O)CC(=O)N3CCCCC3)c(C)o2)c1 (stereo not given)	nt	nt	nt	-6.5	65.7*
COc1ccc(NS(=O)(=O)c2ccc(OC)c(OC)c2)cc1OC	0.68	nt	nt	nt	nt
Cc1oc(-c2cccs2)nc1CS(=O)CC(=O)NCCCOC(C)C (stereo not given)	0.22	-8.1	5.8	-1.4	-0.5
Cc1nc(CCN2C(=O)c3ccccc3C2=O)cs1	0.92	4.5	-1.9	-0.4	-1.7
Cc1ccc(-c2nc(CS(=O)(=O)CC(=O)NC3CCCCC3C)c(C)o2)cc1 (stereo not given)	nt	nt	nt	-20.6	53.5*
Cc1ccc(-c2nnc(N3CCN(C(=O)CN4C(=O)c5ccccc5C4=O)CC3)c3ccccc23)cc1	1.25	5.3	-2.9	35.7	-3.5
C=C(C)COc1ccc(-c2nc(N)ncc2Oc2ccc(OC)cc2)c(O)c1	-4.68*	-1.9	0.0	2.5	-86.2
CCc1ccc2nc(SCC(=O)N3CC(=O)Nc4ccccc43)c(C#N)cc2c1	-3.37*	-1.2	0.7	-10.9	-11.3
SMILES	PTK2B oligo ant	LYP act	PTPN22 inh 2	Plk1 PBD FP	PLK1 kinase inh
CC(=O)C1=C(O)C(=O)N(Cc2cccnc2)C1c1ccc(Cl)cc1Cl (stereo not given)	0.36	-0.6	0.0	-18.7	-4.6
Cc1ccccc1-c1nc(S(=O)(=O)c2ccc(Br)cc2)c(NCc2cccnc2)o1	-3.4*	1.6	1.3	-7.6	7.2
COc1cccc(NC(=O)N2CCC(C(N)=O)(N3CCCCC3)CC2)c1	-0.78	2.9	-4.4	-4.2	65.9*
CC1=NC(=O)C(N=Nc2cccc3ccccc23)N1c1ccccc1 (stereo not given)	nt	25.8	-35.5	-25.5	-11.3
CCOc1ccc(-c2nc(N)ncc2Oc2cccc(OC)c2)c(O)c1	-3.24*	12.2	-13.5	-6.6	-7.4
Cc1ccc(C(=O)NNC(=O)CSc2nnc3c(n2)[nH]c2ccc(F)cc23)cc1	-0.06	-27.5	29.6*	-8.0	-11.6
CCC(NC(=O)NCc1cccnc1)(C(F)(F)F)C(F)(F)F	0.41	-7.0	2.1	10.5	-6.3
O=C(NCCc1cccs1)C1CC(c2ccccc2[N+](=O)[O-])=NO1 (stereo not given)	nt	-0.5	3.0	0.8	-3.5
CN(c1cccc(NC(=O)Cc2ccccc2)c1)S(C)(=O)=O	-0.35	0.7	-5.0	8.1	-9.1
Cc1cc(C)nc(-n2nc(C)c3c(=O)[nH]c(C(F)(F)F)nc32)n1	0.89	-5.7	5.1	32.1	6.6
O=C(CCN1C(=O)COc2ccccc21)NCCCN1CCc2ccccc2C1	1.49	-10.6	9.8	24.8	-8.7
CN(c1cccc(NC(=O)c2ccc(Cl)c(S(=O)(=O)Nc3ccccc3)c2)c1)S(C)(=O)=O	-3.85*	1.5	3.7	-16.6	-6.1
CCSc1nnc(NC(=O)CSc2c(Cl)cccc2Cl)s1	-3.18*	7.4	-3.7	-1.6	-6.4
CC1CCCCC12NC(=O)N(CC(=O)NC(=O)Nc1ccc3c(c1)OCCO3)C2=O (stereo not given)	-3.65*	7.6	-10.8	-7.9	4.2
C(=C/c1ccnc2nc(SC/C=C/c3ccccc3)nn12)/c1ccccc1	-3.02*	-30.7	33.4*	-32.2	-1.1
CCOC(=O)c1ccc(NC(=O)Nc2ccc(OC)c(OC)c2)cc1	0.07	4.0	-3.4	-6.3	50.9*
CN(C)c1ccc2c(c1)OC(N)=C(C#N)C2c1cccc(F)c1 (stereo not given)	-3.15*	nt	nt	nt	nt
CCCCSc1nnc(-c2c[nH]c3ccccc23)n1C	nt	nt	nt	-18.1	68.8*
Nn1c(Nc2ccccc2)nc2ccccc21	-0.33	9.6	-10.0	18.2	-9.5
C=C(C)COc1ccc(-c2nc(N)ncc2Oc2ccccc2OC)c(O)c1	-4.28*	0.7	-2.7	-32.8	-10.9
CC(C)(C)c1csc(NC(=O)c2ccc(Cl)s2)n1	-3.04*	-12.8	16.3	1.7	-5.2
CCOC(=O)c1cnn(-c2c(Cc3ccccc3)c(C)nc3c(-c4ccccc4)c(C)nn23)c1N	-3.95*	-4.6	5.2	-22.3	-7.5
COc1cccc(NC(=O)COC(=O)c2c3c(nc4ccccc24)CCC(C)C3)c1 (stereo not given)	-4.68*	19.7	-17.7	-9.4	-9.4
CCCCCn1nc(C)c2c(C)cc(=O)[nH]c21	0.42	-14.8	16.2	-21.1	-12.2
O=C(Nc1cccc(Cl)c1Cl)c1ccncc1	-0.23	0.8	-0.2	-31.0	53.8*
SMILES	PTK2B oligo ant	LYP act	PTPN22 inh 2	Plk1 PBD FP	PLK1 kinase inh
COc1ccc(OC)c(/C=N/N(C)c2ccccc2)c1	-0.78	-5.6	7.0	11.5	-14.2
CCn1nc(C)c(NC(=O)CCSc2nc(-c3ccco3)cc(C(F)(F)F)n2)c1C	0.73	5.7	-3.4	10.4	-4.5
Cc1ccc(CSc2nnc(-c3ccccc3N)c(=O)[nH]2)cc1	0.01	-29.6	28.9*	-9.2	2.4
COc1ccc(NC(=O)Cn2nnc(C(N)=O)c2N)c(OC)c1	-0.12	-8.4	6.3	32.4	0.8
O=[N+]([O-])c1cccnc1N1CCC(c2cc(-c3cccc(C(F)(F)F)c3)n[nH]2)CC1	-3.39*	-6.1	6.9	10.0	-11.0
Nn1c(Nc2ccccc2)nc2ccccc2c1=O	-0.63	-4.9	3.9	3.6	59.2*
CN(CC(=O)NC1CCCCCC1)S(=O)(=O)c1ccc2c(c1)n(C)c(=O)c(=O)n2C	nt	7.6	-8.6	26.3	-17.2
